{"source": "PubChem BioAssay (EPA / NIEHS)", "note": "Results filed as inconclusive are left out. Calls of active or inactive are those of the source. The calls were made as follows: active = hit-call score of the fitted dose curve at least 0.9, where 1 is the maximum; inconclusive = response in the unintended direction; inactive = score below 0.9.", "data": [{"target": "Nuclear receptor subfamily 1 group I member 2 (Homo sapiens) (UniProt O75469)", "sequence (O75469 whole entry, looked up)": "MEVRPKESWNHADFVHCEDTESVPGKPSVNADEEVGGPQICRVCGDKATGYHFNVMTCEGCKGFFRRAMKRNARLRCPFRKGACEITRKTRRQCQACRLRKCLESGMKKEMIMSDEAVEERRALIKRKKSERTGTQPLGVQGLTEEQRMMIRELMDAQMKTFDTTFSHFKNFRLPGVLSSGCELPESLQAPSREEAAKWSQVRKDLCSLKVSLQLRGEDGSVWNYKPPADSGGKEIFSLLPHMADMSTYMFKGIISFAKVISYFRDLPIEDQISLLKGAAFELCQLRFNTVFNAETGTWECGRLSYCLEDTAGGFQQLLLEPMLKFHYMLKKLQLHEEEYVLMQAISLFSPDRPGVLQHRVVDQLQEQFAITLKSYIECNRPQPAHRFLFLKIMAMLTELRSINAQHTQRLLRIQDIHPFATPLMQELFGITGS", "assay": "NVS_NR_hPXR: NovaScreen (NVS) Nuclear Receptor Binding Assay for human Pregnane X Receptor (PXR) (AID 2283365);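 also: a drop in FRET signal versus DMSO baseline means the compound binds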", "method": "NVS_NR_hPXR is a biochemical, single-readout assay that uses extracted gene-proteins in a cell-free assay. Measurements were taken 2 hours after chemical dosing in a 384-well plate.NVS_NR_hPXR is one of one assay component(s) measured or calculated from the NVS_NR_hPXR assay. It is designed to make measurements of fluorescent resonance energy transfer, a form of binding reporter, as detected with fluorescent resonance energy transfer signals by Time-Resolved Fluorescence Resonance Energy Transfer (TR-FRET) technology.Data from the assay component NVS_NR_hPXR was analyzed into 1 assay endpoint. This assay endpoint, NVS_NR_hPXR, was analyzed in the positive analysis fitting direction relative to DMSO as the negative control and baseline of activity. Using a type of binding reporter, loss-of-signal activity can be used to understand changes in the binding as they relate to the gene NR1I2. Furthermore, this assay endpoint can be referred to as a primary readout, because the performed assay has only produced 1 assay endpoint. To generalize the intended target to other relatable targets, this assay endpoint is annotated to the nuclear receptor intended target family, where the subfamily is non-steroidal.\nBinding assays used specific radioligands (tritiated, iodinated) with non-radioactive competitive displacement ligands in agonist or antagonist protocols (as indicated) and various reference compounds and inhibitors to titrate specific binding to receptors and transporters. Most enzyme assays (CYPs, kinases, phosphatases, proteases, HDACs) used recombinant protein and specific substrates (fluorescence mostly, some colorimetric and radioactive) and inhibitors, followed by a biochemical separation of substrate and product. All assays for the biochemical HTS were initially run in duplicate at a single concentration (10 uM for CYP450 assays and 25 uM for all others). […] Each assay was run with positive and negative controls, and concurrent controls on every plate. The follow-up (secondary) screen tested active chemical-pairs in concentration series, as well as a few additional assays not tested in the primary screen, some selected negative inactives, and several cases re-run in the concentration series for confirmatory purposes.", "values": [{"smiles": "CC1(C)CN=C(NN=C(/C=C/c2ccc(C(F)(F)F)cc2)/C=C/c2ccc(C(F)(F)F)cc2)NC1", "AC50": "7.48 µM (active)"}, {"smiles": "CO/N=C(/C(=O)OC)c1ccccc1COc1ccccc1C", "outcome": "inactive"}, {"smiles": "OCC1CO1", "note": "(stereo not given)", "outcome": "inactive"}, {"smiles": "CCCCCCCc1ccc(O)cc1", "outcome": "inactive"}, {"smiles": "O=P(OCC(Br)CBr)(OCC(Br)CBr)OCC(Br)CBr", "note": "(stereo not given)", "AC50": "0.423 µM (active)"}, {"smiles": "O=NN1CCCC1", "outcome": "inactive"}, {"smiles": "CCCCOCCOP(=O)(OCCOCCCC)OCCOCCCC", "AC50": "5.67 µM (active)"}, {"smiles": "CCCCN(CCCC)N=O", "outcome": "inactive"}, {"smiles": "CCCCN(CC)C(=O)SCCC", "outcome": "inactive"}, {"smiles": "CC(C)(C)N(NC(=O)c1ccc(Cl)cc1)C(=O)c1ccccc1", "outcome": "inactive"}]}]}
